Source: PubChem BioAssay AID504832 (National Center for Advancing Translational Sciences (NCATS), 2011)
Screen size: about 310,000 compounds; about 18,000 (5.8%) were called active. Where a call stands in place of a potency, no number is given. About 22% were inconclusive and are not listed. The sample holds actives, similar compounds and a random draw of the others, so the mix is not that of the screen. The call rests on the fitted dose curve; in most records, active means well fitted inhibition curve with a large enough effect; inconclusive means small, poorly fitted or top-dose-only effect, or another doubt; inactive means no such curve, though single readings can be large or run the other way.

Experiment: Primary qHTS for delayed death inhibitors of the malarial parasite plastid, 48 hour incubation
Conditions: P. falciparum luciferase growth in erythrocytes; series mostly up to 28.7 µM
Method in brief: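 Luciferase-expressing parasites in RBCs, 2% Hct / 0.1% parasitemia final; RPMI 1640 + 0.5% Albumax; 37 C, 5% CO2, one generation; luminescence read-out, lower signal = inhibition.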
Potency means the concentration at half of the fitted maximal effect.

| SMILES | Potency |
| --- | --- |
| COc1ccc(COC(=O)NC(C(=O)O)c2ccccc2)cc1 (centres undefined) | inactive |
| CC1(C)NC(=O)N(CC(=O)Nc2cc(C(F)(F)F)cc(C(F)(F)F)c2)C1=O | inactive |
| Cc1ccnc(NS(=O)(=O)c2ccc(NC(=O)c3oc4ccc(F)cc4c3C)cc2)n1 | inactive |
| CC1C(=O)Nc2ccccc2N1C(=O)c1ccc(F)cc1F (centres undefined) | inactive |
| CCc1cc2c(=O)n(-c3ccccc3)c(SCC(=O)O)nc2s1 | inactive |
| COCCN(C(=O)CC1CCCCC1)c1c(N)n(CC(C)C)c(=O)[nH]c1=O | inactive |
| CC[C@]1(O)C[C@@H]2CN(CCc3c([nH]c4ccccc34)[C@@](C(=O)OC)(c3cc4c(cc3OC)N(C)[C@H]3[C@@](O)(C(=O)OC)[C@H](OC(C)=O)[C@]5(CC)C=CCN6CC[C@]43[C@@H]65)C2)C1 | 0.208 µM (active) |
| CC(C)=CCc1c(O)c(CC=C(C)C)c2occ(-c3ccc(O)cc3)c(=O)c2c1O | 2.94 µM (active) |
| O=c1oc2ccccc2c(NC2CCCCC2)c1NS(=O)(=O)c1ccc(Cl)cc1 | inactive |
| Cc1cccc(NS(=O)(=O)c2cc(Cl)ccc2Cl)n1 | inactive |
| N#CC1(NC(=O)COC(=O)CSc2ccc(F)cc2)CCCCC1 | inactive |
| CCC(=O)N(Cc1cc2cc(OC)ccc2[nH]c1=O)c1ccccc1C | inactive |
| Cc1c(OC(C)C(=O)NCC2CCC(C(=O)O)CC2)ccc2c1oc(=O)c1ccccc12 (centres undefined) | inactive |
| CC(C)c1ccc(S(=O)(=O)N2CCN(C(=O)c3ccc(N4CCCC4)c([N+](=O)[O-])c3)CC2)cc1 | inactive |
| O=C(N/N=C/c1cccnc1)c1cc2ccccc2cc1O | 2.94 µM (active) |
| CC(=O)c1cccc(NC(=S)N2CCN(S(C)(=O)=O)CC2)c1 | inactive |
| CC(=O)c1cccc(NC(=S)N2CCCC2)c1 | inactive |
| COc1ccccc1-n1c(SCC(=O)O)nc2sc3c(c2c1=O)CCC3 | inactive |
| Cc1ccc(CNC(=O)CCS(=O)(=O)c2ccc3c(c2)CC(C)N3C(=O)C2CC2)o1 (centres undefined) | 10.4 µM (active) |
| COc1ccccc1NC(=O)CSc1nc2sc3c(c2c(=O)n1-c1ccccc1)CCN(C)C3 | 1.65 µM (active) |
| CC(C)(C)C(=O)CN1C2=NCCN2c2ccccc21 | inactive |
| CC(C)n1c(=O)c(C=Nc2ccc(Br)cc2)c(O)n(Cc2ccco2)c1=O | 13.1 µM (active) |
| O=C(CCCCO)c1ccc(O)c(Cl)c1 | inactive |
| O=S(=O)(Nc1ccc(-n2cnnn2)cc1)c1ccc(Cl)cc1 | inactive |
| C[C@H](OC(=O)n1ccnc1)[C@@H]1O[C@@]2(C)CCC[C@@H]1O2 | inactive |

| SMILES | Potency |
| --- | --- |
| Cc1cc(S(=O)(=O)NCC(C)C)ccc1OCC(=O)NC1CC1 | inactive |
| CC(=O)Oc1cccc(N2C(=O)C3CC=C(Cl)CC3C2=O)c1 (centres undefined) | 11.7 µM (active) |
| CC(=O)NC(CC(=O)Nc1cccc(S(=O)(=O)N2CCCC2)c1)c1ccccc1 (centres undefined) | inactive |
| C[C@H](C(=O)CC(=O)OC(C)(C)C)[C@H](O)c1ccc(C(F)(F)F)cc1 | inactive |
| CCc1nn(CC(=O)N2CCN(CC)CC2)c(=O)c2cccn12 | inactive |
| O=C(C1CC(=O)N(c2ccc(Br)cc2)C1)N1CCCC1 (centres undefined) | inactive |
| O=C(c1cccs1)N(Cc1cc2ccccc2[nH]c1=O)CC1CCCO1 (centres undefined) | inactive |
| CC(C)Oc1ccc(Oc2ccc(C(F)(F)F)cn2)cc1 | inactive |
| COc1ccc2cc(C3=CC(=O)C[C@H](c4ccc5c(c4)OCO5)C3)ccc2c1 | inactive |
| NC(N)=N/N=C/c1ccc(Cl)c([N+](=O)[O-])c1 | 1.47 µM (active) |
| COc1ccccc1C(=O)N(Cc1ccc(C)o1)C1CCS(=O)(=O)C1 (centres undefined) | inactive |
| CCN(CC)C(=O)Oc1ccc(Br)cc1C(=O)Nc1ccc(F)c(Cl)c1 | 9.28 µM (active) |
| CCSc1nc2sc3c(c2c(=O)n1-c1ccc(C)cc1)CCN(C)C3 | 2.62 µM (active) |
| COc1cc([N+](=O)[O-])ccc1NC(=O)CN1CCCC1 | inactive |
| Cn1nccc1C(=O)N1CCCC(C(=O)c2ccc(Oc3ccccc3)cc2)C1 (centres undefined) | inactive |
| COc1ccc(/C=N/NC(=O)c2ccc3c(c2)OCCO3)c(OC)c1 | inactive |
| COc1ccc2cc1Oc1ccc(cc1)C[C@H]1c3cc(c(OC)cc3CCN1C)Oc1c(O)c(OC)cc3c1[C@H](C2)N(C)CC3 | 2.94 µM (active) |
| CC(=O)Oc1cccc(N2C(=O)CC(Nc3ccc(N4CCOCC4)cc3)C2=O)c1 (centres undefined) | inactive |
| CNC(=O)c1sc(NCc2ccccc2OC)nc1C | inactive |
| C=CCNC(=S)N/N=C/c1ccc(OCc2ccccc2)cc1 | inactive |
| Cc1sc2nc(SCCO)n(-c3ccccc3)c(=O)c2c1C | inactive |
| CN(CC#CCC(c1ccccc1)c1ccccc1)C(C)(C)C | 9.28 µM (active) |
| COc1ccc([C@H]2CC(=O)C=C(c3ccc(C)cc3)C2)cc1 | inactive |
| CC(C)(C)C(=O)NC1CC2CCCC(C1)N2C(=O)Nc1ccccc1F (centres undefined) | inactive |
| Cc1cccc(CN2CCC(n3nccc3NC(=O)c3ccccc3C)CC2)n1 | inactive |

| SMILES | Potency |
| --- | --- |
| CCC(c1nnnn1Cc1ccco1)N(Cc1cc2cc(OC)ccc2[nH]c1=O)C1CCCCC1 (centres undefined) | 11.7 µM (active) |
| NC(=O)c1ccc(CN2CCC(Cc3ccccc3)CC2)cc1 | inactive |
| O=C(Nc1ncc([N+](=O)[O-])s1)C1COc2ccccc2O1 (centres undefined) | inactive |
| Cc1cc(C)cc(N(CCC#N)C(=O)CN2C(=O)NC3(CCCC3)C2=O)c1 | inactive |
| N#Cc1ccc(C2=CC(=O)C[C@H](c3ccc(Cl)cc3)C2)cc1 | inactive |
| C/C(=N\NC(=O)C1(C)CC1(Br)Br)c1ccc(C)cc1C (centres undefined) | inactive |
| CCN(C(=O)c1cc([N+](=O)[O-])ccc1NCc1cccnc1)c1ccccc1 | inactive |
| COc1cc(C)cc(CN2CCC(Cc3ccccc3)CC2)c1O | 0.928 µM (active) |
| O=C(CCn1nnnc1CN1CCOCC1)N1CCC(c2ccccc2Cl)C1 (centres undefined) | inactive |
| CCOc1ccc2cc(C#N)c(SCC(=O)OC)nc2c1 | inactive |
| CC1=CCC2C(=O)N(c3cccc(C(=O)NC(C)c4ccccc4)c3)C(=O)C2C1 (centres undefined) | inactive |
| O=C(CN1CCN(C2CCS(=O)(=O)C2)CC1)N1N=C(c2ccc(Cl)cc2)CC1c1ccco1 (centres undefined) | inactive |
| CNCC[C@H](Oc1ccc(C(F)(F)F)cc1)c1ccccc1 | 10.4 µM (active) |
| CC(Sc1nnc(COc2ccccc2)n1-c1ccccc1)C(=O)O (centres undefined) | inactive |
| O=C1C=C(c2cc(C(F)(F)F)cc(C(F)(F)F)c2)C[C@@H](c2ccc3c(c2)OCO3)C1 | 8.28 µM (active) |
| COc1ccc2[nH]c(=O)c(CN(CC3CCCO3)C(=O)Nc3ccccc3)cc2c1 (centres undefined) | inactive |
| COc1ccc(C(CCN(Cc2ccc(OC)c(OC)c2)C(=O)CCl)c2ccccc2)cc1 (centres undefined) | 2.94 µM (active) |
| COc1ccc(-n2c(=S)[nH]c3sc4c(c3c2=O)CCc2ccccc2-4)cc1 | inactive |
| COc1ccc(NC(=O)C2CCC(CNS(=O)(=O)c3csc(C(N)=O)c3)CC2)cc1OC (centres undefined) | inactive |
| CS(=O)(=O)Nc1ccccc1C(=O)OCC(=O)NC1CC1 | inactive |
| O=C(/C=C/c1ccc(Cl)cc1Cl)NCc1ccco1 | 11.7 µM (active) |
| CCOC(=O)Cn1c(SC)nc2sc3c(c2c1=O)CC(C)(C)OC3 | inactive |
| NC(=O)C1CC(=O)N(c2ccc(OCC(=O)NCc3ccccc3)cc2)C1 (centres undefined) | inactive |
| Cc1ccc(S(=O)(=O)N(Cc2cc3ccccc3[nH]c2=O)CC2CCCO2)cc1 (centres undefined) | inactive |
| CCOc1ccc(N/C(N)=N/c2nc(C)c(C)c(=O)[nH]2)cc1 | inactive |

| SMILES | Potency |
| --- | --- |
| C[C@H](NC(=O)[C@@H]1Cc2ccccc2CN1C(=O)OC(C)(C)C)C(=O)NC1CCCC1 | inactive |
| CCN1C(=S)N[C@@H](CCc2ccccc2)[C@H](C(=O)OC)[C@H]1C | inactive |
| Cc1ccc(F)cc1S(=O)(=O)Nc1cccc(C(=O)N2CCCC(C(N)=O)C2)c1 (centres undefined) | inactive |
| CCN1C(=O)C(=O)N(CC(=O)Nc2cc(C)ccc2C)C1=O | inactive |
| CC(=O)c1ccc(NC(=O)c2cc(-c3cccs3)on2)cc1 | inactive |
| CCC(=O)N1c2ccc(S(=O)(=O)NCc3ccco3)cc2CC1C (centres undefined) | inactive |
| Cc1ccc(-n2ncc3c2CCCC3NC(=O)c2cnccn2)cc1C (centres undefined) | inactive |
| Cc1ccc(OCC(=O)Nc2ccc3oc(=O)ccc3c2)cc1C | inactive |
| CCN1C(=NCCc2cccnc2)N[C@@H](c2ccccc2)[C@H](C(=O)OC)[C@H]1C | inactive |
| COc1ccc(CCNCC(O)Cn2ccc3ccccc32)cc1OC (centres undefined) | 10.4 µM (active) |
| O=[N+]([O-])c1ccc(S(=O)(=O)Nc2cccc(-c3ccc(N4CCCC4)nn3)c2)cc1 | inactive |
| COc1ccc(NC(=O)CCCC2CCCCC2)c(OC)c1 | inactive |
| CCC(=O)N(CCc1ccccc1)Cc1cc2cc(C)ccc2[nH]c1=O | inactive |
| CC(=O)NCC(=O)N1CCC(n2nccc2NC(=O)CCCc2ccccc2)CC1 | inactive |
| [2H]C(CCOS(N)(=O)=O)c1ccccc1 (centres undefined) | inactive |
| CC(C)C[C@H](NC(=O)[C@@H]1O[C@H]1C(=O)O)C(=O)NCCCCN=C(N)N | 11.7 µM (active) |
| COc1ccc(N(Cc2cc3cc(OC)ccc3[nH]c2=O)S(C)(=O)=O)cc1 | inactive |
| CCN(CC(=O)Nc1cccc(S(N)(=O)=O)c1)Cc1nc2ccccc2c(=O)[nH]1 | inactive |
| CCOc1ccc(OCC)c(NC(=O)CCS(=O)(=O)c2ccc(C)cc2)c1 | inactive |
| C=CCNC(=S)N/N=C/c1ccc(C)s1 | 4.65 µM (active) |
| COc1ccc(NC(=O)c2cc([N+](=O)[O-])ccc2NC(=O)CNC2CCCCC2C)c(OC)c1 (centres undefined) | 6.57 µM (active) |
| Cc1ccc(/C=N/NC(=O)c2cc3ccccc3cc2O)o1 | 0.586 µM (active) |
| Cc1ccc(S(=O)(=O)N2CCN(C(=O)c3ccc(-n4cncn4)c([N+](=O)[O-])c3)CC2)cc1 | inactive |
| CC(=O)C1=C(C)NC(=O)NC1c1ccc2c(c1)OCO2 (centres undefined) | inactive |
